Screening results deposited in PubChem BioAssay by National Center for Advancing Translational Sciences (NCATS).
IL1B secr inh – qHTS for Inhibitors of Inflammasome Signaling: IL-1-beta AlphaLISA Primary Screen | activity change, % at 57.5 µM | AID 743279, 2014 | THP-1 LPS/ATP IL-1B secretion, AlphaLISA, 16 h; active compounds read low | actives 4.7% (n = 360,000); in the data active = activity change below about -50%; inconclusive = mostly about -30% to -49%; also: % is scaled to controls: 0 for no effect and ±100 for the full control effect
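THP-1 cells pretreated 1 hr with compounds (up to 57.5 uM final), then stimulated with LPS (250 ng/mL final) plus ATP (1.25 mM final); secreted IL-1B measured by AlphaLISA after 16 hr, decreased signal indicating inhibition.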
TDP1 cell noCPT – qHTS for Inhibitors of human tyrosyl-DNA phosphodiesterase 1 (TDP1): qHTS in cells in absence of CPT; DT40 Tdp1-/- hTDP1 cells, no CPT, ATP luminescence, 48 h; Potency, µM (series often up to 46.2 µM), for inactives: top-dose activity change, negative = growth inhibition, hits mostly inhibitors; actives 15% (n = 420,000); AID 686978, 2013; also: potency is read from the fitted curve at half-maximal effect; % is scaled to controls: 0 for no effect and ±100 for the full control effect; nearly all actives have a fitted effect of over 55% in size
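Seeded 400 DT40-hTDP1 cells/well (vehicle DMSO, no 20 nM CPT); pinned compounds; ≥48 hr at 37 °C; CellTiter-Glo luminescence as viability measure.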
TDP1 inh – qHTS Assay for Inhibitors of Tyrosyl-DNA Phosphodiesterase (TDP1) | actives 0.28% (n = 350,000) | Tyrosyl-DNA phosphodiesterase 1 (Homo sapiens), Q9NUW8 | AID 485290, 2010 | recombinant TDP1, AlphaScreen DNA substrate cleavage | Potency, µM (doses to about 130 µM), without a hit: top-dose activity change, negative = inhibition, most hits filed as inhibitors; also: potency is read from the fitted curve at half-maximal effect; % is scaled to controls: 0 for no effect and ±100 for the full control effect; nearly all actives have a fitted effect of over 40% in size
Target sequence (Q9NUW8 whole entry, looked up): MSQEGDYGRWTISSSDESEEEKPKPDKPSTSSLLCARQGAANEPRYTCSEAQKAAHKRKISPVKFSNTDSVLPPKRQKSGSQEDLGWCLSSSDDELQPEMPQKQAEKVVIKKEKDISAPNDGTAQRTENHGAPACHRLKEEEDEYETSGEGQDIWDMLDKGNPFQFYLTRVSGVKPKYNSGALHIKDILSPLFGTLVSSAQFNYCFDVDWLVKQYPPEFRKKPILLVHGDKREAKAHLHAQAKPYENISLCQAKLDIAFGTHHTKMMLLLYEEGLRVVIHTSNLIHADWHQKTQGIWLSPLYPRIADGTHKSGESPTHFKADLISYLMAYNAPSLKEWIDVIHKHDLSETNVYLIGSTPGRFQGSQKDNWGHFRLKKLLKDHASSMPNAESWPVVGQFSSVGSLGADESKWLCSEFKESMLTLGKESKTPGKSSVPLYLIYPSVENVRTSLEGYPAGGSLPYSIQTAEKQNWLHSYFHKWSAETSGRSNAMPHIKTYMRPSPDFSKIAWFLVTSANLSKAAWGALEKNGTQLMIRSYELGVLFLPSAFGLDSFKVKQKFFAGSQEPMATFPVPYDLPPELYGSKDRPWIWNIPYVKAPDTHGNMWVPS
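AlphaScreen read-out: signal falls as enzyme removes the 3' tyrosine-FITC from a 5'-biotinylated DNA oligo (15 nM, 5 min, RT). Enzyme was E. coli-made recombinant Tdp1 at 1 nM, exposed to compound for 15 min beforehand; beads 10 ug/ml, 10 min.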
TGFb inhibitor – qHTS for Inhibitors of TGF-b | HepG2 CAGA-GFP TGF-b/SMAD3 reporter, GFP fluorescence, 18 h; TGF-beta stimulated, 500 pg/mL final | AID 588855, 2011 | Potency, µM (doses to about 46.1 µM), inactives show top-dose activity, negative = inhibition, hits mostly inhibitors | actives 1.2% (n = 410,000); also: potency is read from the fitted curve at half-maximal effect; % is scaled to controls: 0 for no effect and ±100 for the full control effect; nearly all actives have a fitted effect of over 65% in size
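Cell-based qHTS in HEPG2 carrying a CAGA-GFP Smad reporter; compounds added before 500 pg/mL final TGF-beta, 18 h incubation at 37 degrees C, GFP fluorescence quantified per cell by imaging cytometry.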
HepG2 viability – qHTS for Inhibitors of TGF-b: Cytotox Counterscreen; Potency, µM (top dose mostly 46.1 µM), inactives show at the top dose activity change, negative = cytotoxicity, actives largely listed as cytotoxic; actives 0.76% (n = 410,000); HepG2 CAGA-GFP viability, ATP luminescence, 18 h; also: potency is read from the fitted curve at half-maximal effect
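HepG2 CAGA-GFP cells (1000/well, DMEM with 1% FBS) received compound, then TGF-beta at 500 pg/mL final, and were incubated 18 hours at 37 degrees C. Viability was read by CellTiter-Glo luminescence. Media-only wells were set as complete cell-killing and DMSO as no toxicity.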
TDP1 cell CPT – qHTS for Inhibitors of human tyrosyl-DNA phosphodiesterase 1 (TDP1): qHTS in cells in presence of CPT. actives 12% (n = 420,000). chicken DT40 Tdp1-/-;hTDP1 cells + 20 nM CPT, ATP luminescence, 48 h. Potency, µM (titrated, usually from 46.2 µM), inactives show at the highest dose activity change, negative = growth inhibition, most hits filed as inhibitors; also: potency is read from the fitted curve at half-maximal effect; % is scaled to controls: 0 for no effect and ±100 for the full control effect; nearly all actives have a fitted effect of over 55% in size
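Chicken DT40 Tdp1-/- cells complemented with human TDP1, 400 cells/well, exposed to compounds plus 20 nM camptothecin for at least 48 h at 37 C; viability read as ATP content by CellTiter-Glo luminescence.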
Starred values were filed as active, the others as inactive; ? = inconclusive; nt = no result shown; [ ] = dose if it differs, or a comment. Sampled rows, rich in hits. Any-hit rate of the full collection: about 19%. Unless noted, calls follow the shape of the dose curve; as a rule, active = well fitted curve in the direction sought with a large enough effect; inconclusive = small, poorly fitted or top-dose-only effect, or another doubt; inactive = no such curve, though single readings can be large; an effect the other way counts as inactive or inconclusive.

SMILES	IL1B secr inh	TDP1 cell noCPT	TDP1 inh	TGFb inhibitor	HepG2 viability	TDP1 cell CPT
Oc1ccc(N=Nc2ccc(Br)cc2)c(O)c1	72	23µM*	5%	?	-1%	26µM*
CCC(CC)C(=O)NCc1ccc2c(c1)cc(C)n2C	17	?	1%	21%	4%	10µM*
CCC(=O)N1CCC1(C)C(=O)Nc1ccc2nc(C)ccc2c1 (configuration not stated)	-7	?	nt	-4%	-5%	-15%
Cc1nc2ccccc2c(=O)n1-c1ccc(NC(=O)c2ccc([N+](=O)[O-])cc2)cc1	nt	?	0%	?	-27%	?
Cc1cc(C)c(OCCN2CCCC2)c(Cl)c1	-6	-23%	nt	-8%	2%	-3%
Cc1ccc(CN=C2NC(=O)C(CC(=O)NCCc3ccccc3)S2)cc1 (configuration not stated)	nt	nt	0%	nt	nt	nt
CCNc1nc(NCC)nc(N/N=C/c2ccccc2)n1	7	0%	nt	0%	-3%	3%
Cc1ccc(OCCN2CCC2(C)C(=O)Nc2ccc3c(c2)OCO3)cc1 (configuration not stated)	-19	-25%	nt	-10%	-15%	-25%
CN(C(=O)CCl)C1CCCc2ccccc21 (configuration not stated)	-107*	2.9µM*	-8%	?	-90%	2.6µM*
CCN1CCN(CCCNC(=O)c2cnn(-c3ccccc3Cl)c2C2CCN(C(=O)OC(C)(C)C)CC2)CC1	nt	-29%	2%	0%	-16%	?
O=C(Nc1nnc(-c2ccco2)o1)C1CC1	-7	-2%	1%	-8%	0%	2%
CCS(=O)(=O)c1ncc(N(Cc2ccccc2)Cc2ccco2)c(C(=O)Nc2ccccc2C)n1	nt	-23%	-3%	12%	-15%	-18%
COc1ccccc1N1CCN(c2nc3ccccc3n3cnnc23)CC1	nt	21µM*	-2%	33%	-9%	?
Cc1ccc2c(c1)[C@H]1[C@H](CO2)[C@H](c2ccccc2)[C@]2(C)C(=O)Nc3cc(F)c(F)cc3C(=O)N12	?	?	3%	-2%	-11%	?
COc1ccc(Cn2c(C(=O)O)c(CNC3CCCC3)c3ccc(C)cc32)cc1	nt	-21%	0%	-14%	-3%	12%
CCc1nc(Nc2ccc(O)cc2)c2oc3ccccc3c2n1	-89*	?	nt	3%	-18%	?
O=C(N/N=C/c1cn(CCOc2ccccc2)c2ccccc12)c1ccncc1	14	-7%	8%	?	-42%	1%
O=c1cc(-c2cccc(O)c2O)oc2ccccc12	nt	?	17%	nt	nt	?
CCC(=O)N1CCc2cc(S(=O)(=O)NCCC(=O)NCc3ccc(OC)cc3)ccc21	nt	?	2%	-23%	-12%	?
COc1ccc(C(O)(CCC(C)C)C(CN2CCOCC2)c2ccc(Cl)cc2)cc1 (configuration not stated)	-81*	15µM*	nt	?	-49%	?
COc1cccc(CNC(=O)Cn2nc(-c3ccc(Cl)cc3)ccc2=O)c1	15	?	10%	-19%	-12%	?
Cc1ccc(CNC(=O)c2nc(SCc3ccc(C)cc3)ncc2Cl)cc1	nt	?	0%	?	-4%	-10%
Cc1[nH]n(-c2ccccc2)c(=O)c1N=Nc1ccccc1C(=O)O	31	?	7%	-5%	-9%	?
Cc1ccc(-c2csc(Nc3ccccn3)n2)cc1	-77*	?	nt	-16%	-4%	?
Cc1cc(C)n2nc(SCc3c(F)cccc3Cl)nc2n1	-5	26µM*	nt	5%	-15%	?
SMILES	IL1B secr inh	TDP1 cell noCPT	TDP1 inh	TGFb inhibitor	HepG2 viability	TDP1 cell CPT
O=S(=O)(NC1c2cccc3cccc(c23)C1Sc1ncccn1)c1ccc(Cl)cc1 (configuration not stated)	8	?	-3%	?	12%	?
CC1(C(=O)Nc2ccccc2Br)CCN1C(=O)Cc1ccc(Cl)cc1Cl (configuration not stated)	-12	16µM*	nt	-25%	-11%	23µM*
Cc1c(C(=O)Nc2ccc(S(=O)(=O)N(C)C3CCN(C)CC3)cc2)oc2ccccc12	-52*	18µM*	1%	?	-47%	21µM*
COC(=O)c1ccc(Cn2c(=O)cc(C)c3c(C)nn(C)c32)cc1	nt	16µM*	-3%	-5%	3%	10µM*
COc1ccc2oc(C(=O)Nc3ccc(N4CCOCC4)cc3)c(C)c2c1	-57*	?	0%[0.505 µM]	-3%	0%	?
COCCn1c(SCC(=O)N2CCc3ccccc3C2)nc2cc(Cl)ccc2c1=O	-76*	15µM*	-1%	-10%	-5%	?
O=C(c1ccc(Cl)c(S(=O)(=O)N2CCc3ccccc32)c1)N1CCN(c2ccccc2O)CC1	-73*	23µM*	-5%	?	-19%	?
CCOc1cc(CNCc2ccncc2)cc(Br)c1OCc1ccc(F)cc1	-84*	11µM*	5%	-4%	-45%	10µM*
CC(C)(C)C(=O)N1CCN(c2ccc([N+](=O)[O-])cc2Cl)CC1	-9	?	nt	-18%	-22%	?
CCN(CC)S(=O)(=O)c1ccc(N=Nc2cc(C)cc(Br)c2O)cc1	-6	?	nt	5%	5%	-22%
COc1ccc(CCNc2nc(SCc3ccccc3Cl)nc3ccccc23)cc1OC	nt	4.6µM*	-3%	-2%	-15%	8.2µM*
CN(Cc1ccccc1)S(=O)(=O)c1ccccc1[N+](=O)[O-]	-6	-18%	nt	8%	2%	1%
